Bioassay records deposited in PubChem BioAssay by The Scripps Research Institute Molecular Screening Center.
ASK1 inh – human ASK1 kinase inhibition, primary screen. Q99683. AlphaScreen MKK6 phosphorylation by ASK1, luminescence. inhibition, % at 7.44 µM. 22,000 tested, 0.99% active. AID 1159602; in the data active = inhibition above about 35%
Target sequence (Q99683 whole entry, looked up): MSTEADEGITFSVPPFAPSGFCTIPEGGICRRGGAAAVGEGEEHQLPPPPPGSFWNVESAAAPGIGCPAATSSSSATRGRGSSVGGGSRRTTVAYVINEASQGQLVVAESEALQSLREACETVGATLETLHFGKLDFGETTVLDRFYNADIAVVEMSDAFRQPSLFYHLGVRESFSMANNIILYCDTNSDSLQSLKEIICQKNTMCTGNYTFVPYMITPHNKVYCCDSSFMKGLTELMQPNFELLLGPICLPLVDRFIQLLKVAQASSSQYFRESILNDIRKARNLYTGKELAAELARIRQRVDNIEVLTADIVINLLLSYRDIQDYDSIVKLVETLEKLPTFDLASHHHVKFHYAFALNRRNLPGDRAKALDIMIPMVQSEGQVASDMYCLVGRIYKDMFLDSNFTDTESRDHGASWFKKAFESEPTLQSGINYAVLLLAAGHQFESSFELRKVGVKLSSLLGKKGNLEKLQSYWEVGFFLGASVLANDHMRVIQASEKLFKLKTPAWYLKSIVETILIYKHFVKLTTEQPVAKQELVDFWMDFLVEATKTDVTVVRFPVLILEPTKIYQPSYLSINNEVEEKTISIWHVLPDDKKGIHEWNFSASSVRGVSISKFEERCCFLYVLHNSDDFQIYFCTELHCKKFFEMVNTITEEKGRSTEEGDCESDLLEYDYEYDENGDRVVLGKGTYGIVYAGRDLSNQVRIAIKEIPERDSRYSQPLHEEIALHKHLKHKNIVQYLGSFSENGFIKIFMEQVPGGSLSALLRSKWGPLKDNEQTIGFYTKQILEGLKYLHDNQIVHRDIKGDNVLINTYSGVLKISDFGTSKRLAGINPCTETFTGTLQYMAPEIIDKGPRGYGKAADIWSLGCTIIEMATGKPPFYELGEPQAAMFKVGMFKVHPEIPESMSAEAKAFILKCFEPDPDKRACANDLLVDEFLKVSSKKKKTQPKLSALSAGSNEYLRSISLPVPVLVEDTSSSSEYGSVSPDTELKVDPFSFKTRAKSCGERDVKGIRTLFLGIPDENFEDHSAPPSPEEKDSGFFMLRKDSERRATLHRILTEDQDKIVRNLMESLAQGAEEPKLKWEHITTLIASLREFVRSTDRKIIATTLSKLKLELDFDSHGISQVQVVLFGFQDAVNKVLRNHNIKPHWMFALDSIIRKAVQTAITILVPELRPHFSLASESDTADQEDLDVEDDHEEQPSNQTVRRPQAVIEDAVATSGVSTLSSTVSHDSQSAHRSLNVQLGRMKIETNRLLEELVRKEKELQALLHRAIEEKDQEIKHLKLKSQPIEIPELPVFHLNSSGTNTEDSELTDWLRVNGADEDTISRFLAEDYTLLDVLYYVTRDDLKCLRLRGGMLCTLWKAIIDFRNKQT
ULK1 primary – inhibitors of human ULK1 kinase. AlphaScreen Atg13 phosphorylation by ULK1, luminescence. inhibition, % at 5.96 µM. 30,000 tested, 1.9% active. AID 1259251; in the data active = inhibition above about 43%
AlphaScreen intf – counter-screen for ASK1 inhibitors: AlphaScreen optical interference | AID 1159604 | AlphaScreen TruHits beads, signal interference counterscreen | IC50, µM | 220 tested, 20% active | shares compounds with ASK1 inh;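 active = IC50 of 10 µM or lower in the counterscreen; inactive = IC50 above 10 µM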;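 also: loss of AlphaScreen light from TruHits beads alone with no ASK1 enzyme present; potency of signal reduction so a low IC50 flags an assay artifact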
Each line names hits and unclear results; the compound was inactive in the other large screens (follow-up assays come after a bar, where shown). An excerpt weighted towards active compounds, which were near 2.4% of everything screened.

Cc1nc(C)n(-c2ccc(Nc3nccc(-c4cc(F)cc(-c5ncco5)c4)n3)cc2)n1	ASK1 inh 38 | AlphaScreen intf inactive
O=C(Nc1cccc2cnccc12)c1ccc(SCC(O)c2ccc(Br)cc2)cc1 (stereo not given)	none
Cn1c(Nc2nc(NCCCN3CCCC3=O)c3ncn(-c4ccsc4)c3n2)nc2ccccc21	none
Cc1cncc2cccc(N3CCN(C(=O)[C@H](C)O)CC3)c12	none
CC(C)NC(=O)c1cccc(NC(=O)Nc2ccc(-c3ncnc4nc[nH]c34)cc2)c1	none
Cc1cncc2cccc(NC3CCN(C(=O)[C@H](C)O)CC3)c12	none
NC(=O)c1ccc(-c2nc(Nc3ccc(N4CCOCC4)cc3)c3ncn(Cc4ccc(C(F)(F)F)cc4)c3n2)cc1	none
CC(=O)Nc1ccc(NC(=O)c2cc(Nc3ccc(N4CCOCC4)cc3)nc3ccccc23)cc1	none
COC(=O)C1CC(=O)N(c2ccccc2C)C1 (stereo not given)	none (no result: ASK1 inh)
Cc1nc(C)n(-c2ccc(Nc3nccc(-c4cc(F)cc(-c5ccnn5C)c4)n3)cc2)n1	none
OCCNc1nc(NCCN2CCOCC2)nc2c1ncn2-c1ccccc1	none
NC(Cc1ccccc1)c1nc2ccc(-c3ccnc4ccccc34)cc2[nH]1 (stereo not given)	none
Cc1ncn(-c2ccc(Nc3nccc(-c4cc(F)cc(-c5cn[nH]c5C)c4)n3)cc2)n1	ASK1 inh 48 | AlphaScreen intf inactive
CC(C)n1cnc2c(NC3CC3)nc(N3CCN(c4ccccn4)CC3)nc21	ASK1 inh 43 | AlphaScreen intf inactive
c1cncc(CNc2nc(Nc3ccc(N4CCOCC4)cc3)nc3c2ncn3C2CCCCC2)c1	ASK1 inh 36 | AlphaScreen intf inactive
NC(=O)c1ccc(-c2nc(NCc3cccc(C(F)(F)F)c3)c3ncn(-c4ccccc4)c3n2)cc1	ASK1 inh 39 | AlphaScreen intf inactive
O=C(Nc1ccc(N2CCOCC2)cc1)c1ccc2nc(Nc3ccc(N4CCOCC4)cc3)sc2c1	none
c1ccc(-c2nc(NCCN3CCOCC3)c3ncn(-c4ccsc4)c3n2)cc1	none
CC(=O)Nc1ccc(Nc2nc(N3CCOCC3)nc3c2ncn3C(C)C)cc1	none
CCCNc1nc(N2CCN(c3ccccn3)CC2)nc2c1ncn2C(C)C	none
CCNc1nc(NC2CCN(Cc3ccccc3)CC2)c2ncn(C3CCCCC3)c2n1	none
Clc1nc(NCCN2CCOCC2)c2ncn(C3CCCCC3)c2n1	none
O=C(NCCN1CCOCC1)c1cccc(-n2ncc3cc(Nc4ccccc4F)ccc32)c1	none
COc1cc(Nc2nc(N3CCC(N4CCOCC4)CC3)nc3nc[nH]c23)cc(OC)c1OC	none
Nc1nc(NCc2cccnc2)cc(NC2CCN(Cc3ccccc3)CC2)n1	none
COc1ccc(C(=O)c2oc3ccc(NC(=O)c4ccc(OC)c(OC)c4)cc3c2C)cc1	none (no result: ASK1 inh)
c1ccc(-n2cnc3c(NCc4cccnc4)nc(Nc4ccc(N5CCOCC5)cc4)nc32)cc1	ASK1 inh 39 | AlphaScreen intf inactive
c1ccc(Oc2ccc(Nc3nc(N4CCc5ccccc5C4)nc4c3ncn4-c3ccccc3)cc2)cc1	ASK1 inh 46 | AlphaScreen intf inactive
O=C(NCCO)c1cc(NCCCN2CCCC2=O)nc2ccccc12	none
NC(=O)c1ccc(-c2ncc(C(N)=O)s2)cc1	none
COc1ccc(-c2nc(Nc3ccc(N4CCOCC4)cc3)c3ncn(C(C)C)c3n2)cn1	none
Cc1[nH]ncc1-c1cc(F)cc(-c2ccnc(Nc3ccc(-n4cnc(C(F)(F)F)n4)cc3)n2)c1	none
N[C@@H]1CC[C@@H](C(=O)Nc2ccc3cnccc3c2)C1	none
O=C(NCCN1CCOCC1)c1cccc(-n2ncc3cc(Nc4c(F)cccc4[N+](=O)[O-])ccc32)c1	ASK1 inh 44 | AlphaScreen intf inactive
c1ccc(Nc2nc(N3CCN(c4ccccn4)CC3)nc3c2ncn3C2CCCCC2)cc1	none
Cc1cccc(Nc2ccc3c(cnn3-c3cccc(C(=O)NCCN4CCN(CC5CC5)CC4)c3)c2)c1Cl	ASK1 inh 36 | AlphaScreen intf inactive
O=C(Nc1ccc2[nH]ncc2c1)C(O)c1ccc(Cl)cc1 (stereo not given)	none
c1ccc(N2CCN(c3nc(Nc4ccc(N5CCOCC5)cc4)c4ncn(C5CCCCC5)c4n3)CC2)nc1	ASK1 inh 44, ULK1 primary 64 | AlphaScreen intf inactive
Cc1cccc(Nc2ccc3c(cnn3-c3cccc(C(=O)NCCN4CCNCC4)c3)c2)c1Cl	ASK1 inh 43 | AlphaScreen intf inactive
CC(C)(C)OC(=O)N1CCC[C@H](Nc2ccnc(Nc3ccc(S(N)(=O)=O)cc3)n2)C1	none
OC1CCC(Nc2nc(Nc3ccccc3)c3ncn(-c4ccccc4)c3n2)CC1 (stereo not given)	none
Cc1nc(C)n(-c2ccc(Nc3nccc(-c4cc(F)cc(-c5cn[nH]c5C)c4)n3)cc2)n1	ASK1 inh 36 | AlphaScreen intf inactive
N#Cc1c(/N=C/c2ccc(O)c(O)c2)sc2c1CCCC2	none (no result: ASK1 inh)
COc1cc2nc(Nc3ccc(N4CCOCC4)cc3)nc(NC3CC3)c2cc1OC	ASK1 inh 43 | AlphaScreen intf inactive
